Test results reported in PubChem BioAssay (Tox21).
Values without a mark were called inactive. Results filed as inconclusive are left out. A call without a number means that no potency is given here. Calls of active or inactive are those of the source. Unless noted, calls come from the whole dose curve; as a rule, active = well fitted curve in the direction sought with a large enough effect in the repeat runs; inconclusive = weak or mixed curves; inactive = no such curve, though single readings can be large; an effect the other way counts as inactive or inconclusive.

Experiments:
[1] = biological target: Thyrotropin-releasing hormone receptor (Homo sapiens) (UniProt P34981); test: qHTS assay to identify small molecule agonists of the thyrotropin-releasing hormone receptor (TRHR) signaling pathway (AID 1346891; calls by dose curve; note: series mostly up to about 58 µM)
How it was run: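 Readout was intracellular calcium fluorescence in TRHR-Hek293 cells. Cells were incubated 18 h, dye-loaded 2 h at 37 °C, and treated with compound in agonist mode.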

[2] = Human pregnane X receptor (PXR) small molecule agonists, qHTS cell viability counter screen (AID 1346977); note: nearly all actives have a fitted effect of over 50% in size; note: potency is the fitted concentration of half-maximal effect
How it was run: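 In each well, the PXR reporter HepG2 line was checked for viability: CellTiter-Fluor reagent added 23hr post-dosing, fluorescence read after 1hr incubation at 37C.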

[3] = Caspase-3/7 induction in HepG2 cells by small molecules, qHTS assay (AID 1346978); note: nearly all actives have a fitted effect of over 15% in size
How it was run: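 Wild-type HepG2 cells (2,000/well) were settled 5 h at 37 C, 5% CO2, then exposed to compounds in DMSO for 17 h. Caspase-3/7 activity was read by luminescence 30 min after adding Caspase-Glo 3/7 reagent at room temperature.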

[4] = Caspase-3/7 induction in CHO-K1 cells by small molecules, qHTS assay (AID 1346980); note: nearly all actives have a fitted effect of over 15% in size
How it was run: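 Wild-type cells were seeded at 1,500 per well and settled 5 hr at 37 C, 5% CO2, then exposed to DMSO-dissolved compounds for 17 hr. Caspase-Glo 3/7 reagent was added, and luminescence was read after 30min at room temperature.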

[5] = Caspase-3/7 induction in HepG2 cells by small molecules, qHTS cell viability counter screen (AID 1346981); note: nearly all actives have a fitted effect of over 30% in size; note: potency is the fitted concentration of half-maximal effect
How it was run: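 Fluorescence read-out of live-cell protease activity (CellTiter-Fluor) after 1 hr with reagent. This was measured in the same wells as the caspase-3/7 luminescence, on HepG2 cells exposed to DMSO-dissolved compounds for 16 hr at 37 C.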

[6] = biological target: Nuclear receptor subfamily 1 group I member 2 (Homo sapiens) (UniProt O75469); test: Human pregnane X receptor (PXR) small molecule agonists, qHTS assay (AID 1346982); note: nearly all actives have a fitted effect of over 35% in size; note: potency is the fitted concentration of half-maximal effect
How it was run: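 HepG2 PXR-Luc reporter line, 5% charcoal-stripped FBS; 5 hr pre-incubation, compound (DMSO) 24 hr at 37 C/5% CO2; ONE-Glo 30 min RT; luminescence read-out.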

[7] = biological target: Acetylcholinesterase (Homo sapiens) (UniProt P22303); test: Acetylcholinesterase (AChE) small molecule antagonists: colormetric cell-based qHTS assay (AID 1347395; calls by dose curve; note: nearly all actives have a fitted effect of over 30% in size; note: potency is the fitted concentration of half-maximal effect)
How it was run: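 After overnight attachment at 37 C, SH-SY5Y cells get 30 min compound exposure; detection cocktail (acetylthiocholine, DTNB) then incubates 90 min at 37 C, and absorbance reflects AChE-generated thiocholine.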

[8] = biological target: Acetylcholinesterase (Homo sapiens) (UniProt P22303); test: Acetylcholinesterase (AChE) small molecule antagonists: enzyme-based qHTS assay (AID 1347397; calls by dose curve; note: nearly all actives have a fitted effect of over 55% in size); details: Potency: AChE enzyme activity inhibition
How it was run: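 Tox21 library chemicals are tested in qHTS format against recombinant human AChE. The enzyme, dispensed at 50 mU/mL, sits with compound for 30 min at room temperature. A DTNB–acetylthiocholine cocktail follows, and colour is read after 10 min.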

[9] = biological target: Acetylcholinesterase (Homo sapiens) (UniProt P22303); test: Acetylcholinesterase (AChE) small molecule antagonists: fluorescence cell-based qHTS assay (AID 1347398; calls by dose curve; note: nearly all actives have a fitted effect of over 50% in size; note: potency is the fitted concentration of half-maximal effect); details: Potency: AChE activity
How it was run: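 Cellular AChE inhibition: SH-SY5Y cells treated with test chemical for 30 min at 37 C, then acetylthiocholine hydrolysis followed over 40 min at room temperature via thiocholine-reactive Thiolite Green fluorescence (490/520 nm).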

[10] = biological target: Acetylcholinesterase (Homo sapiens) (UniProt P22303); test: Acetylcholinesterase (AChE) small molecule antagonists: enzyme-based qHTS assay with human liver microsomes (AID 1347399; calls by dose curve; note: nearly all actives have a fitted effect of over 60% in size); details: Potency: qHTS inhibition
How it was run: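 Recombinant human AChE (50 mU/mL in the enzyme mix) and human liver microsomes (0.25 mg/mL final) were preincubated with compound and NADPH (0.25 mg/mL final) for 30 min at 37 C. Acetylthiocholine/DTNB was then added; thiocholine was read colorimetrically after 10 min at room temperature.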

[11] = biological target: Cytochrome P450 2D6 (Homo sapiens) (UniProt P10635); test: Cytochrome P450 Family 2 Subfamily D Member 6 (CYP2D6) small molecule antagonists: luciferase reporter qHTS assay (AID 1671196); note: potency is the fitted concentration of half-maximal effect; nearly all actives have a fitted effect of over 50% in size
How it was run: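 Luminogenic proluciferin substrate, CYP2D6 enzyme; 10 min RT preincubation with compound, NADPH regeneration system added, 1 h RT. Stop/detection reagent, 20 min RT, luminescence read (RLU). Signal proportional to CYP activity.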

[12] = biological target: Cytochrome P450 2C19 (Homo sapiens) (UniProt P33261); test: Cytochrome P450 Family 2 Subfamily C Member 19 (CYP2C19) small molecule antagonists: luciferase reporter qHTS assay (AID 1671197); note: potency is the fitted concentration of half-maximal effect; nearly all actives have a fitted effect of over 65% in size
How it was run: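 Inhibition of CYP2C19 was scored from loss of luminescence in a P450-Glo proluciferin substrate assay, NADPH-started and run 1 h at 37C, with ketoconazole as positive control.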

[13] = biological target: Cytochrome P450 1A2 (Homo sapiens) (UniProt P05177); test: Cytochrome P450 Family 1 Subfamily A Member 2 (CYP1A2) small molecule antagonists: luciferase reporter qHTS assay (AID 1671199); note: nearly all actives have a fitted effect of over 50% in size; note: potency is the fitted concentration of half-maximal effect
How it was run: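 Luminescence readout (relative luminescence units) after luciferin detection reagent, 20 min RT. Preceded by 1 h room-temperature CYP1A2 reaction with NADPH regeneration solution following 10 min compound preincubation with enzyme and proluciferin substrate. Furafylline positive control.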

[14] = biological target: Voltage-gated inwardly rectifying potassium channel KCNH2 (Homo sapiens) (UniProt Q12809); test: Human Ether-a-go-go-Related Gene (hERG) channel small molecule antagonists: fluorescence cell-based qHTS assay (AID 1671200)
How it was run: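 In this thallium-flux screen, overnight-cultured U2OS cells bearing the channel are dye-loaded in darkness for an hour, rested 10 min at room temperature, and then monitored kinetically at 480/540 nm for two minutes post-stimulus.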

[15] = biological target: Cytochrome P450 3A4 (Homo sapiens) (UniProt P08684); test: Cytochrome P450 Family 3 Subfamily A Member 4 (CYP3A4) small molecule antagonists: luciferase reporter qHTS assay (AID 1671201); note: nearly all actives have a fitted effect of over 50% in size; note: potency is the fitted concentration of half-maximal effect
How it was run: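 CYP3A4 activity was followed with a P450-Glo proluciferin substrate. Test compounds in DMSO were preincubated 10 min; NADPH regeneration then ran 1 h, and light output was read 20 min after detection reagent.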

[16] = Caspase-3/7 induction in CHO-K1 cells by small molecules, qHTS cell viability counter screen (AID 1346979); note: nearly all actives have a fitted effect of over 35% in size
How it was run: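 Following a 5hr settling period, CHO-K1 cells at 1,500 per well received DMSO-dissolved compounds. Cell viability was quantified 16hr later by CellTiter-Fluor fluorescence, measured after 1hr with reagent at 37C.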

[17] = biological target: Cytochrome P450 2C9 (Homo sapiens) (UniProt P11712); test: Cytochrome P450 Family 2 Subfamily C Member 9 (CYP2C9) small molecule antagonists: luciferase reporter qHTS assay (AID 1671198)
How it was run: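 CYP2C9 activity was measured with a P450-Glo proluciferin substrate. Enzyme–substrate mix was held with compound for 10 min at room temperature, then NADPH regeneration solution was added for 1 h at 37C. Luciferin product was read as luminescence.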

[18] = biological target: Nuclear receptor subfamily 1 group I member 2 (Rattus norvegicus) (UniProt Q9R1A7); test: Rat pregnane X receptor (rPXR) activation by small molecules, qHTS assay (AID 1346983); details: rPXR luciferase reporter cells, One-Glo luminescence, 24 h; max activation: hits give high values; note: potency is the fitted concentration of half-maximal effect; nearly all actives have a fitted effect of over 20% in size
How it was run: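 Cell-based rPXR luciferase reporter assay, 2,000 cells per well, rested 5hr at 37 C before compound addition in DMSO, then 24 hr at 37 C. One-Glo reagent was added and luminescence read after 30 min at room temperature.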

[19] = biological target: Nuclear receptor subfamily 1 group I member 2 (Homo sapiens) (UniProt O75469); test: Human pregnane X receptor (PXR) activation by small molecules, qHTS assay (AID 1346985); note: potency is the fitted concentration of half-maximal effect; nearly all actives have a fitted effect of over 40% in size
How it was run: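 DPX-2 cells (HepG2 co-transfected with a PXR response element and a CYP3A4-promoter luciferase construct) were seeded at 2,000 per well, rested 5 hr at 37C, then exposed to DMSO-dissolved compounds for 24 hr. Activation was read as luciferase luminescence.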

Nuclear receptor subfamily 1 group I member 2 (Homo sapiens), sequence (O75469 whole entry, looked up): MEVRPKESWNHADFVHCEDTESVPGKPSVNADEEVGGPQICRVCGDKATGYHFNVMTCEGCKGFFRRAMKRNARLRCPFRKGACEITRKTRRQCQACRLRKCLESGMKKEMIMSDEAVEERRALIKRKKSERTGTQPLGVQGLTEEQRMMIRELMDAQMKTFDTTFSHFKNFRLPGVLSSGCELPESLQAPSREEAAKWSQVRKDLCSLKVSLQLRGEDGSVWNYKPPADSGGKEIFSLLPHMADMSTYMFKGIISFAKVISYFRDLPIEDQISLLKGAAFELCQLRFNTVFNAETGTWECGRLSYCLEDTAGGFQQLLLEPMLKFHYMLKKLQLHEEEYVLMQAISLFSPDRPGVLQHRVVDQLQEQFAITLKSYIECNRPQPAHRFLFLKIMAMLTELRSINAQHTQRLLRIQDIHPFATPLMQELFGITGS
Cytochrome P450 2C19 (Homo sapiens), sequence (P33261 whole entry, looked up): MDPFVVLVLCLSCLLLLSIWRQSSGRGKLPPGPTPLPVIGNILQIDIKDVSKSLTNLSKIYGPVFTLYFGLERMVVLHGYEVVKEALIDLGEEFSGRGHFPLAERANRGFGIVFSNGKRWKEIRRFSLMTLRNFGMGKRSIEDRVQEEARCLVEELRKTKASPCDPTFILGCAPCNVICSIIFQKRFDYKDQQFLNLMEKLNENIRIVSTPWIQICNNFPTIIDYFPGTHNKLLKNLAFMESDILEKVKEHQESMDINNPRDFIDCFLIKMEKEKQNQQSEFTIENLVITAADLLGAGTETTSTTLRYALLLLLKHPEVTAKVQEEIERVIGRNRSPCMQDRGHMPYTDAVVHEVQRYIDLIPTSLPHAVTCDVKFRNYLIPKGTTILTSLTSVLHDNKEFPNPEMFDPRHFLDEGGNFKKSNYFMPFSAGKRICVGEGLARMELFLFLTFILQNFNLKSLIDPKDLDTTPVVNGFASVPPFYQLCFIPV
Thyrotropin-releasing hormone receptor (Homo sapiens), sequence (P34981 whole entry, looked up): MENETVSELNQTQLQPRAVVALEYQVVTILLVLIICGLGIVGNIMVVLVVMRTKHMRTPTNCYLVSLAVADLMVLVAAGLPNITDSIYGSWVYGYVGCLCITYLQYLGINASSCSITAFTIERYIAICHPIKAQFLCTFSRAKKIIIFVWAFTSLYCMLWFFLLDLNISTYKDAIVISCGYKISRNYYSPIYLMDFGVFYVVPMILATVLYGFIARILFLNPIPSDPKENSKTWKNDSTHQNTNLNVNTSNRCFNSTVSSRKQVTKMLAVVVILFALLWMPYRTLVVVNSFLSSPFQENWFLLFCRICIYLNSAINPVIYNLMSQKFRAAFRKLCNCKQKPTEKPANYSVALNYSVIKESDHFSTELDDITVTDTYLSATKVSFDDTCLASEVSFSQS
Cytochrome P450 2D6 (Homo sapiens), sequence (P10635 whole entry, looked up): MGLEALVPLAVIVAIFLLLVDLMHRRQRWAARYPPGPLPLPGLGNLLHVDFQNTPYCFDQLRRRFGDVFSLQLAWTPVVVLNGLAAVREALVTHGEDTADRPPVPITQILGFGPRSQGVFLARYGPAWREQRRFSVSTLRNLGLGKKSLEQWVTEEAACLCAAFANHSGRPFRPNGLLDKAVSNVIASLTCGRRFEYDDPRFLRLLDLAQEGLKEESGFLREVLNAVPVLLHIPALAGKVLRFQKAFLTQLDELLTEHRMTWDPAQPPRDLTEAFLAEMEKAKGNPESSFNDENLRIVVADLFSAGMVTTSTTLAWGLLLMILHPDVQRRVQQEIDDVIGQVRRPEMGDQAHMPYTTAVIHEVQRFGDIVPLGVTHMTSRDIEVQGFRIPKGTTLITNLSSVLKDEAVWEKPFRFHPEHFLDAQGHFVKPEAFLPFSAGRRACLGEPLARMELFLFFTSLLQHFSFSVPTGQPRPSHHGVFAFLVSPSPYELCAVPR
Cytochrome P450 3A4 (Homo sapiens), sequence (P08684 whole entry, looked up): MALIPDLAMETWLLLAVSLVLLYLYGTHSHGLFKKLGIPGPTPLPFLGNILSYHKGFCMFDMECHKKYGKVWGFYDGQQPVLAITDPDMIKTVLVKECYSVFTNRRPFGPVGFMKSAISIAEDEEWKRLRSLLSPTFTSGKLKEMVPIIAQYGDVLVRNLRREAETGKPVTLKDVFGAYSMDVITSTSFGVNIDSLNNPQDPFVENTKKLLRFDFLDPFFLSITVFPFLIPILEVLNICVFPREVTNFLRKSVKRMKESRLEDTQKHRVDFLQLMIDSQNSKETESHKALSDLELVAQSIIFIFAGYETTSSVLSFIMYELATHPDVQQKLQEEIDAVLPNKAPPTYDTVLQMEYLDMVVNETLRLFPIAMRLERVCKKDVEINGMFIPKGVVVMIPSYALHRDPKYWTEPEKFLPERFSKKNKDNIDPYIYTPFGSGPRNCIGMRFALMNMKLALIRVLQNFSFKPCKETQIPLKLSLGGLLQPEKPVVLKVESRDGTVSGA
Cytochrome P450 1A2 (Homo sapiens), sequence (P05177 whole entry, looked up): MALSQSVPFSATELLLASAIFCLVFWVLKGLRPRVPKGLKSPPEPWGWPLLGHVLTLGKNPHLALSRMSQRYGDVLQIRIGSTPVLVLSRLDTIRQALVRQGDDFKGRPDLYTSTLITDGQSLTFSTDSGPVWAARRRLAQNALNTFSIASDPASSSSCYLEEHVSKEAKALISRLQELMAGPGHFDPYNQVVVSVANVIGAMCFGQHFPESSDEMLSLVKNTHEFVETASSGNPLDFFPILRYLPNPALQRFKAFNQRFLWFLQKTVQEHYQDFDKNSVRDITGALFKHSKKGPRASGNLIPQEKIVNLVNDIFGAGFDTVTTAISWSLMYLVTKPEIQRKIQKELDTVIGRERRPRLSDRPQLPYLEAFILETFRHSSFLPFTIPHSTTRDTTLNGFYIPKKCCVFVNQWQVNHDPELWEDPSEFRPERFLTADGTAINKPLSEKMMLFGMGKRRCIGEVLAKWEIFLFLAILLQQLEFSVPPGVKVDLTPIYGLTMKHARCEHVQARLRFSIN
Acetylcholinesterase (Homo sapiens), sequence (P22303 whole entry, looked up): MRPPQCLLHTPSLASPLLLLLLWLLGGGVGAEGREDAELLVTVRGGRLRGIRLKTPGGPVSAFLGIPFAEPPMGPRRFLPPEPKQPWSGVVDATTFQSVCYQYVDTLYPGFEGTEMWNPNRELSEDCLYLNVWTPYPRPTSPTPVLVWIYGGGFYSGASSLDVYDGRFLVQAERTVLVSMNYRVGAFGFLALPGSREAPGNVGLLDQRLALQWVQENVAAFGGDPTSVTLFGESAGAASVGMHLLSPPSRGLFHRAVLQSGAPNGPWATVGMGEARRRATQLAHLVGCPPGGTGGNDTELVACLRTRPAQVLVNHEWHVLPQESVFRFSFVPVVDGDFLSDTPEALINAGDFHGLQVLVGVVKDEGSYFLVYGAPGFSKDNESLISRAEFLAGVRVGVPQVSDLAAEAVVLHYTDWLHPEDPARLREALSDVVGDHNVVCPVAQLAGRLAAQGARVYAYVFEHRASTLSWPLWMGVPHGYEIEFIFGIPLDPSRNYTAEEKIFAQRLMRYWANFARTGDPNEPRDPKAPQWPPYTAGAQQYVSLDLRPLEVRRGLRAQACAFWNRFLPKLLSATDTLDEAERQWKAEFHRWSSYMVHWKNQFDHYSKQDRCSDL
Cytochrome P450 2C9 (Homo sapiens), sequence (P11712 whole entry, looked up): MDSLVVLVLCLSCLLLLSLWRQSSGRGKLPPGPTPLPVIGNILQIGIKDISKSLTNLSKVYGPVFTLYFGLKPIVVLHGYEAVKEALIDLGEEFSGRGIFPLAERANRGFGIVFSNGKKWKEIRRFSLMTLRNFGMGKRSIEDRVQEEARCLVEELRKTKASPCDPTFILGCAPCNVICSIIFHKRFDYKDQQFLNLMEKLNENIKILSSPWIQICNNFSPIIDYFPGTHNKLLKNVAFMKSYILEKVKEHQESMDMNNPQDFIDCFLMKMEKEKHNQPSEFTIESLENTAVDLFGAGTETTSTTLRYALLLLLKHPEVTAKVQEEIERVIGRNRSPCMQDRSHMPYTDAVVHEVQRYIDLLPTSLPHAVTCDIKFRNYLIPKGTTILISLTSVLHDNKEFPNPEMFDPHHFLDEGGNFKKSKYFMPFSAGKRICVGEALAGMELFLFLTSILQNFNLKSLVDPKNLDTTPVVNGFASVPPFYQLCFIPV
Nuclear receptor subfamily 1 group I member 2 (Rattus norvegicus), sequence (Q9R1A7 whole entry, looked up): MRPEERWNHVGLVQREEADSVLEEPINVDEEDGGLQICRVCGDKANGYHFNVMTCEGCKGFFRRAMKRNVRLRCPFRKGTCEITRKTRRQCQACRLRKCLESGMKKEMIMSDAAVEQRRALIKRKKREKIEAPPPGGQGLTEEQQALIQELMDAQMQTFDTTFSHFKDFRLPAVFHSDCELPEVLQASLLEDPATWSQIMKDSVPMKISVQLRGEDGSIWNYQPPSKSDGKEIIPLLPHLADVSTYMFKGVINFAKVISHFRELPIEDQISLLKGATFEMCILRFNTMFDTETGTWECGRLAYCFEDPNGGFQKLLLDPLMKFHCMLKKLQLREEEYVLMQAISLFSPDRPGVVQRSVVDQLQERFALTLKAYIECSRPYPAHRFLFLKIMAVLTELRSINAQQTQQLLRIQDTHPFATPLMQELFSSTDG

Row | Structure (SMILES) | Potency [1] | Potency [2] | Potency [3] | Potency [4] | Potency [5] | Potency [6] | Potency [7] | Potency [8] | Potency [9] | Potency [10] | Potency [11] | Potency [12] | Potency [13] | Potency [14] | Potency [15] | Potency [16] | Potency [17] | Potency [18] | Potency [19]
1 | O=C(CBr)c1ccccc1 | inactive | inactive | inactive | inactive | inactive | inactive | inactive | inactive | inactive | inactive | 2.53 µM (active) | 56.7 µM (active) | 63.7 µM (active) | inactive | inactive | – | – | – | –
2 | C=CC(=O)OC | inactive | inactive | inactive | inactive | inactive | – | – | – | – | – | – | – | – | inactive | – | inactive | – | – | –
3 | COP(=O)(OC)O/C(=C/Cl)c1cc(Cl)c(Cl)cc1Cl | inactive | inactive | inactive | inactive | inactive | 72.4 µM (active) | 42.2 µM (active) | inactive | 37.6 µM (active) | inactive | 33.5 µM (active) | 5.31 µM (active) | 2.66 µM (active) | inactive | inactive | – | – | – | –
4 | COc1nn(CSP(=S)(OC)OC)c(=O)s1 | inactive | inactive | inactive | inactive | – | 54.5 µM (active) | 69.6 µM (active) | inactive | inactive | inactive | 31.7 µM (active) | 0.633 µM (active) | 7.96 µM (active) | inactive | – | – | 5.48 µM (active) | – | –
5 | S=C=NCc1ccccc1 | inactive | inactive | inactive | inactive | – | 61.8 µM (active) | – | inactive | inactive | inactive | 28.6 µM (active) | – | 28.6 µM (active) | inactive | 20.2 µM (active) | inactive | 36 µM (active) | – | –
6 | O=[Se]=O | inactive | 24.2 µM (active) | inactive | inactive | 21.5 µM (active) | inactive | inactive | inactive | inactive | – | – | – | inactive | inactive | inactive | – | – | – | –
7 | O=C1CN=C(c2ccccc2)c2cc(Cl)ccc2N1CC1CC1 | inactive | inactive | inactive | inactive | inactive | 25.5 µM (active) | inactive | – | 29.7 µM (active) | inactive | – | 6.64 µM (active) | – | – | – | – | 26.4 µM (active) | 11.2 µM (active) | 2 µM (active)
